According to PubChem BioAssay (NCATS):
Results filed as inconclusive are left out. Active and inactive are the calls of the source. Calls follow the shape of the dose curve; as a rule, active = well fitted cell-killing curve with a large enough effect; inconclusive = small, poorly fitted or top-dose-only effect, or effect the other way; inactive = no such curve, though single readings can be large or run the other way.

Key:
[1] = Quantitative High-Throughput drug screen in 47 multiple myeloma cell lines against the NCATS MIPE library collection: INA6_PLB cell viability assay (AID 1918965; also: nearly all actives have a fitted effect of over 55% in size)
Procedure, shortened: (§1)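 CellTiter-Glo luminescence (ATP) after 48 h compound exposure, 37C/5% CO2; 500 cells/well; MIPE 4.0 approved/investigational drugs pinned in; DMSO = 100%, media only = 0% viability.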

[2] = Quantitative High-Throughput drug screen in 47 multiple myeloma cell lines against the NCATS MIPE library collection: JJN3_DSMZ cell viability assay (AID 1918966; also: nearly all actives have a fitted effect of over 50% in size)
Procedure, shortened: (§2)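 Inhibition of cell viability is measured here. Each line was plated at 500 cells per well, treated with MIPE 4.0 drugs, kept 48 hours at 37C, then assayed for ATP content by CellTiter-Glo luminescence.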

[3] = Quantitative High-Throughput drug screen in 47 multiple myeloma cell lines against the NCATS MIPE library collection: H1112_PLB cell viability assay (AID 1918967; also: nearly all actives have a fitted effect of over 30% in size)
Procedure, shortened: as §2

[4] = Quantitative High-Throughput drug screen in 47 multiple myeloma cell lines against the NCATS MIPE library collection: Karpas25_ECACC cell viability assay (AID 1918968; also: nearly all actives have a fitted effect of over 35% in size)
Procedure, shortened: as §2

[5] = Quantitative High-Throughput drug screen in 47 multiple myeloma cell lines against the NCATS MIPE library collection: KMS12BM_JCRB cell viability assay (AID 1918971); also: nearly all actives have a fitted effect of over 35% in size
Procedure, shortened: (§3)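 We plated 500 myeloma cells per well, pinned in MIPE 4.0 compounds, and incubated for 48 hours at 37C. ATP was then quantified with CellTiter-Glo, with DMSO and media-only wells defining 100% and 0%.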

[6] = Quantitative High-Throughput drug screen in 47 multiple myeloma cell lines against the NCATS MIPE library collection: KMS26_JCRB cell viability assay (AID 1918975); also: nearly all actives have a fitted effect of over 45% in size
Procedure, shortened: as §3

[7] = Quantitative High-Throughput drug screen in 47 multiple myeloma cell lines against the NCATS MIPE library collection: MMM1_PLB cell viability assay (AID 1918976); also: nearly all actives have a fitted effect of over 35% in size
Procedure, shortened: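 500 cells/well; MIPE 4.0 drugs pin-transferred; 48 h, 37C, 5% CO2. CellTiter-Glo, 5 min RT, luminescence. Controls: DMSO 100%, media 0%.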

[8] = Quantitative High-Throughput drug screen in 47 multiple myeloma cell lines against the NCATS MIPE library collection: KMS27_JCRB cell viability assay (AID 1918970); also: nearly all actives have a fitted effect of over 30% in size
Procedure, shortened: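 KMS27_JCRB myeloma cells, 500 per well, exposed 48 h at 37 C, 5% CO2 to MIPE 4.0 compounds. Viability from ATP by CellTiter-Glo luminescence, normalized to DMSO (100%) and medium-only (0%) wells.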

[9] = Quantitative High-Throughput drug screen in 47 multiple myeloma cell lines against the NCATS MIPE library collection: KMS12PE_JCRB cell viability assay (AID 1918972); also: nearly all actives have a fitted effect of over 30% in size; as to viability: series mostly up to about 46 µM
Procedure, shortened: as §1

[10] = Quantitative High-Throughput drug screen in 47 multiple myeloma cell lines against the NCATS MIPE library collection: KMS20_JCRB cell viability assay (AID 1918973); also: nearly all actives have a fitted effect of over 45% in size
Procedure, shortened: as §2

Measured: Potency
Potency is read from the fitted curve at half-maximal effect.

C=CCON=C(C[C@H]1O[C@@H]2O[C@]3(C)CC[C@@H]4[C@H](C)CC[C@@H]([C@H]1C)[C@@]24OO3)[C@H]1O[C@@H]2O[C@]3(C)CC[C@H]4[C@H](C)CC[C@@H]([C@@H]1C)[C@@]24OO3
active: [1] 469 nM | [2] 418 nM | [3] 469 nM | [4] 209 nM | [5] 148 nM | [6] 264 nM | [7] 187 nM

COc1ccc(N(C(=O)Oc2c(C)cccc2C)c2ccnc(Nc3ccc(N4CCN(C)CC4)cc3)n2)c(OC)c1
active: [1] 1480 nM | [2] 18700 nM | [3] 372 nM | [4] 2640 nM | [8] 2960 nM | [6] 1480 nM | [7] 3720 nM

O=S(=O)(F)Cc1ccccc1
inactive: [2] | [3] | [5] | [9]
active: [1] 1180 nM | [4] 2640 nM

COCC1(CO)C(=O)C2CCN1CC2 (configuration not stated)
active: [1] 2960 nM | [2] 590 nM | [3] 20900 nM | [4] 3720 nM | [8] 4180 nM | [9] 9350 nM | [10] 296 nM | [6] 662 nM | [7] 5260 nM

CC=C(C)C(=O)O[C@H]1C(C)=C2[C@@H]3OC(=O)[C@@](C)(O)[C@@]3(O)[C@@H](OC(=O)CCC)C[C@](C)(OC(C)=O)[C@@H]2[C@@H]1OC(=O)CCCCCCC
inactive: [8]
active: [1] 93.5 nM | [2] 46.9 nM | [3] 526 nM | [4] 83.3 nM | [6] 29.6 nM | [7] 23.5 nM

Cc1[nH]nc2ccc(-c3cncc(OC[C@@H](N)Cc4c[nH]c5ccccc45)c3)cc12
active: [1] 372 nM | [2] 264 nM | [3] 935 nM | [4] 2350 nM | [6] 1180 nM | [7] 1180 nM
inactive: [8] | [9]

O=c1[nH]c2ccccc2n1C1CCN(Cc2ccc(-c3[nH]c4cc5ncnc5cc4nc3-c3ccccc3)cc2)CC1
active: [1] 1480 nM | [2] 29600 nM | [3] 833 nM | [4] 8330 nM | [8] 18700 nM | [5] 20900 nM | [6] 23500 nM | [7] 14800 nM

CCN1CCN(C(=O)Cc2ccc(Nc3ncc(F)c(Nc4ccc(C(=O)Nc5ccccc5Cl)cc4)n3)cc2)CC1
active: [1] 935 nM | [2] 7430 nM | [3] 6620 nM | [4] 2350 nM | [8] 2960 nM | [10] 1180 nM | [6] 8330 nM

NC1CC1c1ccccc1 (configuration not stated)
not listed: [2] | [7] | [10]
inactive: all other assays above

O=S(=O)(CC1CS1)c1ccc(Oc2ccccc2)cc1 (configuration not stated)
active: [1] 14800 nM | [2] 11800 nM | [4] 16600 nM | [5] 26400 nM | [10] 14800 nM | [6] 26400 nM | [7] 16600 nM

CC(=Cc1csc(C)n1)[C@@H]1C[C@H]2O[C@@H]2CCC[C@H](C)[C@@H](O)[C@@H](C)C(=O)C(C)(C)[C@@H](O)CC(=O)O1
inactive: [1] | [3] | [4] | [6]
active: [2] 264 nM

O=C1CCC[C@@H]2[C@H]3CCCN4CCC[C@@H](CN12)[C@@H]34
inactive: [1] | [3] | [8] | [6]

CSCC[C@@H](NC(=O)[C@@H](Cc1ccccc1)NC(=O)CNC(=O)CNC(=O)[C@@H](N)Cc1ccc(O)cc1)C(=O)O
inactive: [1] | [3] | [4] | [8] | [10] | [6]

CN[C@@H]1Cc2cccc3[nH]c(=O)n(c23)C1
active: [7] 5260 nM
inactive: [1] | [2] | [4] | [8] | [6]

C=C[C@@H]1CN2CCC1C[C@H]2[C@H](O)c1ccnc2ccccc12 (some centres not stated)
active: [1] 20900 nM | [3] 13200 nM | [7] 7430 nM
inactive: [6]

CC(=Cc1csc(C)n1)[C@@H]1C[C@H]2O[C@]2(C)CCC[C@H](C)[C@@H](O)[C@@H](C)C(=O)C(C)(C)[C@@H](O)CC(=O)O1
inactive: [1] | [2] | [3] | [4] | [7]

C[C@]12CC[C@H]3[C@@H](CCC4=CC(=O)CC[C@@]43C)[C@H]1CC[C@H]2O
inactive: [1] | [3] | [4] | [8] | [10]

C[C@H]([C@H](O)CCC(C)(C)O)[C@H]1CC[C@@]2(O)C3=CC(=O)[C@@H]4C[C@@H](O)[C@@H](O)C[C@]4(C)[C@@H]3CC[C@]12C
active: [7] 14800 nM
inactive: [1] | [3] | [4] | [8] | [6]

CCC(=O)OC1CCC2C3CCC4=CC(=O)CC[C@@]4(C)C3CC[C@]12C (some centres not stated)
active: [1] 20900 nM
inactive: [3] | [6]
